Many of the other results were omitted from the sample, so hits are more common in it than they were.
FH mod = Identification of activators of human fumarate hydratase by quantitative high-throughput screening; Potency, µM (highest dose often 79.9 µM), for the others: at the highest dose activity change, negative = inhibition, most hits filed as inhibitors; AID 1347055, 2019; FH coupled MDH/diaphorase resazurin fluorescence, 15 min; hit rate 0.22% among 54,000; Fumarate hydratase, mitochondrial (Homo sapiens), P07954; further: potency means the concentration at half of the fitted maximal effect; on the % scale 0 is the no-effect control and ±100 the full control effect; the screen sought activators but most active calls are inhibition curves; nearly all actives have a fitted effect of over 45% in size
Target sequence (P07954 whole entry, looked up): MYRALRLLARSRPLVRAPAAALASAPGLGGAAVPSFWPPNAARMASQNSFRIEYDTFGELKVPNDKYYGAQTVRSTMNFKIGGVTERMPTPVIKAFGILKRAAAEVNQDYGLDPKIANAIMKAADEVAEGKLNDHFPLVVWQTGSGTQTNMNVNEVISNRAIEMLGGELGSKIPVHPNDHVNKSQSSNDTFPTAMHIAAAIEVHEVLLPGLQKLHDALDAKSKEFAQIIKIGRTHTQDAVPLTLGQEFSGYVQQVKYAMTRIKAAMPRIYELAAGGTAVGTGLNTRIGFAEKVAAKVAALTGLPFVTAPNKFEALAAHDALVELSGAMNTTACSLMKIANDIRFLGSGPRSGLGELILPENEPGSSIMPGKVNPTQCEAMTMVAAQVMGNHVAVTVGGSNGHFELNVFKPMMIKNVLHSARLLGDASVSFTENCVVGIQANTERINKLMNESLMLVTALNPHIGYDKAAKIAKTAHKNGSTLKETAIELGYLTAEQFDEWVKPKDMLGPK
GALC G270D act = raises human GALC G270D mutant activity in cells; hit rate 0.1% among 45,000; 145M-Twi-hGALC-G270D cells (Twitcher mouse brain line with human GALC G270D), HMU-beta-Gal fluorescence, 48 h; AID 1159614; Potency, µM (doses to about 57.5 µM), usual class: activators; P54803; further: potency means the concentration at half of the fitted maximal effect; 0% is about no effect; nearly all actives have a fitted effect of over 65% in size
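Live 145M-Twi cells (Twitcher mouse brain-derived, GALC-null) stably expressing human GALC-G270D, with a wild-type GALC line, were compound-treated. Residual GALC activity was then read as fluorescence from 0.1 mM final HMU-β-gal at pH 5.2; higher signal means activation.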
NTMT1 inh = inhibitors of human N-terminal methyltransferase NTMT1; NTMT1 MTase-Glo SAH luminescence, purified enzyme; Potency, µM (titrated, usually from 114 µM), inactives show at the top dose activity change, negative = inhibition, hits mostly inhibitors; hit rate 2.5% among 59,000;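 further: potency means the concentration at half of the fitted maximal effect; plate controls were DMSO vehicle for no effect and no enzyme for full effect; nearly all actives have a fitted effect of over 65% in size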
Target sequence (Q9BV86 whole entry, looked up): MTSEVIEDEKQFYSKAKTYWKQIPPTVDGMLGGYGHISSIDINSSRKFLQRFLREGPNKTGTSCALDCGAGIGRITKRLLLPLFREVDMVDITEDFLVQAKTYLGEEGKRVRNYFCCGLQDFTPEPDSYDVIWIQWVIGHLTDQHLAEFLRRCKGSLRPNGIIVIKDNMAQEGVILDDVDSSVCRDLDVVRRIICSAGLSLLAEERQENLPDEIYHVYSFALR
DYRK1A KinaseGlo = inhibitors of human DYRK1A kinase; shares compounds with NTMT1 inh; recombinant DYRK1A, Kinase-Glo ATP depletion luminescence; Potency, µM (series often up to 76.9 µM), for the others: at the top dose activity change, negative = inhibition, hits mostly inhibitors; hit rate 80% among 100; AID 2705
CLK4 inh = CLK4 kinase inhibition, SAR round 2; Potency, µM (series often up to 76.9 µM), without a hit: at the top dose activity, negative = inhibition, most hits filed as inhibitors; AID 493204; hit rate 90% among 90; recombinant Clk4, Kinase-Glo ATP luminescence, 4.5 h; shares compounds with NTMT1 inh
HSD17B4 counter = HSD17B4 (human) inhibition, HPGD counter-screen; shares compounds with NTMT1 inh; purified HSD17B4, estradiol/NAD+, NADH fluorescence; Potency, µM (top dose mostly 57.1 µM), inactives show at the highest dose activity change, negative = inhibition, usual class: inhibitors; hit rate 10% among 230; AID 743187
ALDH1A1 inh = counter-screen for HPGD inhibitors: human ALDH1A1 inhibition. shares compounds with NTMT1 inh. recombinant ALDH1A1, NADH fluorescence, propionaldehyde/NAD+. Potency, µM (titrated, usually from 57.1 µM), for the others: top-dose activity change, negative = inhibition, most hits filed as inhibitors. hit rate 93% among 230. AID 743195
NNMT inh = human NNMT inhibition, NTMT1 counter-screen; shares compounds with NTMT1 inh; NNMT MTase-Glo luminescence, SAH detection; Potency, µM (highest dose often 57.1 µM), without a hit: at the highest dose activity, negative = inhibition, usual class: inhibitors; hit rate 10% among 120; AID 1645878
Numbers without * were called inactive; i = inactive; u = inconclusive; x = no result given; [ ] = dose if it differs, or a comment. The call rests on the fitted dose curve; in most records, active means well fitted curve in the direction sought with a large enough effect; inconclusive means small, poorly fitted or top-dose-only effect, or another doubt; inactive means no such curve, though single readings can be large; an effect the other way counts as inactive or inconclusive.

SMILES	FH mod	GALC G270D act	NTMT1 inh	others
CCOc1cc2ncc(C#N)c(Nc3ccc(OCc4ccccn4)c(Cl)c3)c2cc1NC(=O)/C=C/CN(C)C	2%[53.3 µM]	x	u
COc1ccc(NC(=O)N2CCN3CCCCC3C2)cc1OC (stereo unspecified)	-16%	i	-6%
COCC(=O)N1CCc2cc(-c3csc(NC(=O)c4cc(OC)cc(OC)c4)n3)ccc21	9%	x	-17%[57.5 µM]
N#Cc1ccc2ncnc(NCCc3ccccc3)c2c1	-1%	x	4%[57.5 µM]
O=C(O)c1cc(O)c(O)c(O)c1	-14%[53.3 µM]	i	u
COc1ccc2nc(-c3cc(OC)c(OC)c(OC)c3)cc(C(=O)NCC(=O)Nc3ccc(C(C)=O)cc3)c2c1	-15%	x	5%[57.5 µM]	NNMT inh=u
Cc1ccc(OCCn2c(CCNC(=O)c3cccnc3)nc3ccccc32)cc1	x	x	2%[57.5 µM]
FC(F)(F)c1ccccc1-c1nc(NCc2ccc(-c3ccc4ccccc4c3)cc2)c2ccccc2n1	x	x	20%
CCS(=O)(=O)N1CCc2cc(C(=O)Nc3cccc(C)c3C)ccc21	3%	i	-2%
Cc1ccc(-c2ccc3ncc4c(c3n2)n(C2CCN(C(=O)[C@H](C)O)CC2)c(=O)n4C)cn1	-4%	x	16µM*	NNMT inh=u
Cc1ccc(C(=O)Oc2ccc(-c3nc4ccccc4[nH]3)cc2)cc1Br	x	x	-1%
CC(C)(O)CS(=O)(=O)Nc1ccc2c(c1)CCN(C(=O)COc1cccnc1)C2	x	x	-2%
CCN1CCC(n2cc(CNc3cc(Cl)c4ncc(C#N)c(Nc5ccc(F)c(Cl)c5)c4c3)nn2)CC1	-9%	x	2.5µM*	NNMT inh=u
N#C/C(=C\c1ccc(-c2ccc(Br)cc2)o1)C(=O)Nc1ccccc1O	-1%	i	-11%
Fc1ccc(-c2noc(CCCCSc3nnc(-c4cccc5ccccc45)o3)n2)cc1	x	x	1%
COc1cc2c(cc1OC)CN(C(=O)[C@@H](NCc1ccncc1)C(C)(C)C)CC2	2%	x	-10%[57.5 µM]
CC(=O)Nc1sc2c(c1-c1ccc3c(c1)OCCO3)CCNC2	x	x	-6%
Cc1ccc(S(=O)(=O)Nc2ccccc2C(=O)Nc2nc(-c3ccccc3)co2)cc1	x	x	7%[57.5 µM]
Cc1cccc(Nc2nc(-c3ccncc3)cs2)c1	-2%	x	2.5µM*	NNMT inh=8.9µM*
C=CCc1ccc(O[C@@H]2O[C@H](CO)[C@@H](O)[C@H](O)[C@H]2O)c(OC)c1	0%[53.3 µM]	x	11%[29.8 µM]
COc1cccc(CNC(=O)Nc2nc(-c3ccncc3)cs2)c1	-2%	x	-9%[57.5 µM]
O=C1S/C(=C\c2ccc(OCc3cccc(B(O)O)c3)cc2)C(=O)N1Cc1ccc(F)cc1	x	x	3%
CN1C(=O)N[C@H](Cc2c[nH]c3c(Cl)cccc23)C1=O	x	x	6%
Cc1cc(C)cc(C(=O)Nc2ccc(-c3cn4cccnc4n3)cc2)c1	2%	i	u
CC(C)CC1(C(=O)OCc2ccc(O[C@@H]3O[C@H](CO)[C@@H](O)[C@H](O)[C@H]3O)cc2)CC(=O)OC(C(=O)O)CC(=O)OCC2OC(O1)C(OC(=O)/C=C/c1ccc(O)cc1)C(O)C2O (stereo partly specified)	-15%[20.6 µM]	x	10%[12.6 µM]
SMILES	FH mod	GALC G270D act	NTMT1 inh	others
O=C(Nc1ccc(-n2cncn2)c(C(F)(F)F)c1)Nc1nnc(-c2ccncc2)s1	x	x	-18%[57.5 µM]
C[C@@H](Oc1cc(-n2cnc3ccc(OC4CCN(C)CC4)cc32)sc1C(N)=O)c1ccccc1C(F)(F)F	-11%	x	2.2µM*	NNMT inh=u
c1nc(NCCc2cnc[nH]2)c2cc(-c3ccoc3)ccc2n1	x	x	-2%	DYRK1A KinaseGlo=4.1µM*
O=C(NC1(c2ccccc2)CC1)c1c(CN2CCC(N3CCCCC3)CC2)c(-c2cccc(C(F)(F)F)c2)nc2cc(Br)ccc12	-2%	x	6%[57.5 µM]
Cc1ccccc1NS(=O)(=O)c1ccc2[nH]cc(C(=O)NC3CCCCC3)c(=O)c2c1	u	i	-17%
O=c1c2ccc(Cl)cc2nc2sc(Nc3ccc4c(c3)CCC4)nn12	x	x	7%
COc1cc2ncnc(Nc3ccc(F)c(Cl)c3)c2cc1NC(=O)C=CCN1CCCCC1	5%[53.3 µM]	x	-28%[57.5 µM]
COc1cc2ncnc(Nc3cccc(I)c3)c2cc1OC	-4%	x	22µM*	NNMT inh=u
CCOc1ccc(NC(=O)N2CCN(c3ccc(Cl)c(Cl)c3)CC2)cc1	-1%	i	-14%
Cc1cc(O)cc(Oc2cc(C)c(C(=O)O)c(O)c2)c1	-2%	x	u
O=S(=O)(c1ccc2[nH]c3c(c2c1)CCCC3)N1CCN(c2cccc(C(F)(F)F)c2)CC1	-22%	i	0%
O=C1N/C(=C\c2ccco2)C(=O)N1Cc1ccccc1	x	x	1%[57.5 µM]
CN(C)C(=O)C(=O)c1cn(C)c2cc(Cl)c(C(=O)N3CCC(Cc4ccc(F)cc4)CC3)cc12	-8%	x	-16%[57.5 µM]
Cc1cc(-c2nnc3n2CCC3)c(C)n1-c1ccccc1	x	x	3%[57.5 µM]
COc1c2cc(c(O[C@@H]3O[C@H](CO)[C@@H](O)[C@H](O)[C@H]3O)c1OC)CCCCC(O)CCc1ccc(O)c-2c1 (stereo partly specified)	-27%[53.3 µM]	x	u
COC(=O)c1c(-c2ccc(Cl)cc2)noc1N1CCN(c2cccc(C(F)(F)F)c2)CC1	-10%	i	4%
CCCCc1nnc(-c2cnn(C)c2N)n1CCCn1ccnc1	x	x	1%[57.5 µM]
C=C(C(=O)OC[C@H]1O[C@@H](OC(=O)/C=C/c2ccccc2)[C@H](O)[C@@H](O)[C@@H]1O)C(O)CO (stereo partly specified)	0%[53.3 µM]	x	-3%[29.8 µM]

High-throughput results: PubChem, National Center for Advancing Translational Sciences (NCATS)
